# Screening data: PubChem, The Scripps Research Institute Molecular Screening Center
# DAX1 inh-1: DAX1 (NR0B1) inhibitors on StAR promoter, primary screen, cell-based, luminescence, SF-1 (NR5A1), full-length DAX-1 | 370,000 tested, 1.1% active | inhibition, % at 6.8 µM | HEK293T StAR-luciferase reporter, SF-1/DAX-1 repression relief;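 active = inhibition above the mean over all tested compounds plus 3 SD, cut at about 3.6% in these data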;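 note: 0% = DAX-1 cells with DMSO and 100% = cells lacking DAX-1 with DMSO; higher inhibition means more luminescence from relief of DAX-1 repression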
# hcDAF12 agonist: H. contortus DAF-12 nuclear receptor activators, primary screen, cell-based, luminescence, HEK293, lit1-tk-luc reporter; HEK293 hcDAF-12 lit1-tk-luc reporter; 0% DMSO, 100% Δ7-dafachronic acid; activation, % at 6.8 µM; 370,000 tested, 1.4% active;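 active = activation above the mean of all tested compounds plus 3 SD, cut at about 5.5% in these data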;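 note: 100% = response to 3 µM Δ7-dafachronic acid high control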
# FXN GAA850 act: FXN promoter activators, primary screen, cell-based, luciferase luminescence, HEK293 lucGAA850; 360,000 tested, 0.56% active; AID 540364, 2011; activation, % at 6 µM; HEK293 lucGAA850 FXN promoter luciferase reporter, 24 h; percent of 10 µM SAHA response;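 active = activation above the average of all compounds screened plus 3 SD, cutoff fixed separately per campaign, cut at about 7.5% in these data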;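 note: 0% = DMSO wells and 100% = 10 µM SAHA wells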
# hgDAF-12 ag: H. glycines DAF-12 receptor agonists, primary screen, cell-based, luminescence, HEK293, GAL4 fusion, UAS-luciferase. Nuclear hormone receptor DAF-12 (Heterodera glycines), GAL4 fusion. HEK293 GAL4-hgDAF12 UAS-luciferase reporter, agonist luminescence; normalized to butyrate control. activation, % at 6.8 µM. 370,000 tested, 1.8% active;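 active = activation above a cutoff set at the mean of all screened compounds plus 3 SD, cut at about 10% in these data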;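 note: 0% = DMSO wells and 100% = sodium butyrate wells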
# DAX1 inh-2: DAX1 (NR0B1) inhibitors, primary screen, cell-based, HEK293, Gal4-DAX1, luciferase luminescence. AID 504766, 2011. inhibition, % at 6.75 µM. HEK293 Gal4-DAX1 luciferase reporter. 340,000 tested, 0.99% active;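 active = inhibition above the mean over all tested compounds plus 3 SD, cut at about 4.2% in these data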;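 note: 0% = DAX1-transfected cells with DMSO and 100% = empty-vector control cells with DMSO; inhibition shows as a rise in luminescence from relieved DAX1 repression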
# ssDAF-12 act: S. stercoralis DAF-12 nuclear receptor activators, primary screen, cell-based, luminescence, HEK293, GRIP1 co-expression, lit1-tk-luc; Nuclear hormone receptor DAF-12 (Strongyloides stercoralis); HEK293 ssDAF-12/GRIP1 lit1-tk-luc reporter; % of 3 µM dafachronic acid response; activation, % at 6.8 µM; 370,000 tested, 1% active; AID 652126, 2013;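 active = activation above the mean over all tested compounds plus 3 SD, cut at about 0.9% in these data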;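 note: 0% = DMSO-only wells and 100% = 3 µM delta7-dafachronic acid wells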
# DAX1 conf: DAX1 (NR0B1) inhibitors relieving SF-1 repression, confirmation, cell-based, luminescence, HEK293T, full-length DAX-1, SF-1 activated StAR promoter; 2,400 tested, 87% active; shares compounds with DAX1 inh-1; HEK293T StAR-promoter luciferase reporter, SF-1/DAX-1 repression; inhibition, % at 6.8 µM;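 active = inhibition above the average of every tested compound plus 3 SD, cut at about 3.8% in these data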;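 note: 0% = DAX-1 cells with DMSO and 100% = no DAX-1 control cells with DMSO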
# SF1 AF2mut Luc: StAR reporter signal changes without DAX1, counter-screen for DAX1 inhibitor project, cell-based, luminescence, AF-2 mutant SF-1, transactivation. shares compounds with DAX1 inh-1. HEK293 StAR-luciferase, SF-1 AF2 mutant. inhibition, % at 6.8 µM. 2,400 tested, 78% active. AID 652136, 2013;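 active = inhibition above the mean of all tested compounds plus 3 SD, cut at about 3% in these data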;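 note: 0% = DAX-1 transfected cells with DMSO and 100% = cells without DAX-1 with DMSO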
# LXRb hcDAF ctr: LXR agonists, Gal4 luciferase reporter, confirmation, counter-screen for hcDAF-12 agonist project, cell-based, luminescence, HEK293, H. contortus campaign; activation, % at 6.8 µM; HEK293 Gal4-LXR tk-luc reporter, 24 h; normalized: DMSO 0%, positive control 100%; shares compounds with hcDAF12 agonist; 3,400 tested, under 10 active;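 active = mean percent activation of the reporter above a cutoff set as the average over tested compounds plus their standard deviation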
# Target sequence (P55055 whole entry, looked up, the tested form may be a part): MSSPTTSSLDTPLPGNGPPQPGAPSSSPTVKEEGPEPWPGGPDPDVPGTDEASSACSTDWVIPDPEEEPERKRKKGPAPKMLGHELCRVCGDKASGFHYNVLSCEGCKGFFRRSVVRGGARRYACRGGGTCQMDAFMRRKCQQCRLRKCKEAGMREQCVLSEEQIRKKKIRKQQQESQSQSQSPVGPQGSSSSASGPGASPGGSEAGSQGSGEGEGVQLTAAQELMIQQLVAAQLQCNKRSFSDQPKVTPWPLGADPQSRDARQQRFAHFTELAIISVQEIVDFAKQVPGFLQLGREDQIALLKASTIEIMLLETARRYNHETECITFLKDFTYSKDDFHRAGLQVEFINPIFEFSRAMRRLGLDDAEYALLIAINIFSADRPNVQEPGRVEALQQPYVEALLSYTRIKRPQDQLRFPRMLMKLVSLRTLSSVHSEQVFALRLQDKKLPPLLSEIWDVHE
# hcDAF12 ag: H. contortus DAF-12 receptor agonists, confirmation, cell-based, luminescence, HEK293, lit1-tk-luc, triplicate. shares compounds with hcDAF12 agonist. HEK293 hcDAF-12 lit1-tk-luc reporter; % of Δ7-dafachronic acid response. activation, % at 6.8 µM. 3,400 tested, 61% active. AID 743032, 2013;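 active = mean activation across triplicate tests above the threshold derived from the earlier primary screen, cut at about 5.5% in these data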;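 note: 0% = DMSO only wells and 100% = 3 µM Δ7-dafachronic acid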
# hgDAF12 conf: H. glycines DAF-12 receptor agonists, confirmation, cell-based, luminescence, HEK293, GAL4-LBD fusion. shares compounds with hgDAF-12 ag. HEK293 GAL4-hgDAF12 luciferase reporter, agonist mode; percent of butyrate response. activation, % at 6.8 µM. 3,300 tested, 80% active;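 active = mean activation over triplicate wells above the hit cutoff derived from the earlier primary screen, cut at about 11% in these data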;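 note: 0% = DMSO low control and 100% = 2 mM sodium butyrate high control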
# LXRb DAF12 ctr: LXR agonists, Gal4 luciferase reporter, confirmation, counter-screen for hgDAF-12 agonist project, cell-based, luminescence, HEK293, H. glycines campaign. shares compounds with hgDAF-12 ag. 24 h. activation, % at 6.8 µM. 3,300 tested, under 10 active. AID 743051, 2013;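 active = mean activation of the triplicate above a set limit carried over from the primary screen, none filed active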
# The depositor's hits bear a star; . = not tested or not shown. Rows were chosen to be rich in hits. Some 4.5% of all compounds tested hit in one or more screens of this group.
SMILES,DAX1 inh-1,hcDAF12 agonist,FXN GAA850 act,hgDAF-12 ag,DAX1 inh-2,ssDAF-12 act,DAX1 conf,SF1 AF2mut Luc,hgDAF12 conf,LXRb DAF12 ctr,others
O=C(NCCSc1ccccn1)c1ccc(Cl)cc1Cl,7.3*,4,5,15*,1,0,11*,6.6*,18*,1,
COc1cccc(NC(=O)CN(C)C(=O)c2ccccc2-c2nc3ccccc3s2)c1,-2,-2,0,-1,0,-1,.,.,.,.,
COc1ccc(NS(=O)(=O)c2cccc(C(=O)NCC3(N4CCOCC4)CCCCC3)c2)cc1,1,0,-2,-1,0,-1,.,.,.,.,
O=C(Nc1ncccc1O)c1ccc(OCC2CCCO2)cc1 (stereo not given),18*,5,2,28*,2,0,14*,5.7*,27*,1,
CCOC(=O)C1CCN(C(=O)c2cc3cc(Br)ccc3oc2=O)CC1,0,0,2,-2,1,-1,.,.,.,.,
COc1ccc2oc(=O)c(C(=O)Nc3ccccc3O)cc2c1,5.6*,6.1*,4,19*,-1,1,11*,6.8*,16*,1,
O=C(NC1CCCCC1)C(c1ccncc1)n1c(=O)c(-c2ccccc2)nc2ccccc21 (stereo not given),0,0,.,-2,.,-1,.,.,.,.,
COc1ccccc1Cc1c(-c2ccc(C)cc2)nc2ccc(C)cn12,4.9*,1,.,14*,.,0,7.0*,5.1*,10,0,
C[C@H]1[C@@H](OC(=O)NCc2ccc(Cl)cc2)CC[C@@]23CCCN2C(=O)CCC[C@@H]13,.,0,.,-1,.,-1,.,.,.,.,
CCOC(=O)c1cc(-c2ccc3c(c2)OCCO3)n[nH]1,5.3*,5,5,19*,5.8*,0,13*,9.9*,17*,1,
COc1ccc(C(=O)NN/C(=N/S(=O)(=O)c2ccc(C)cc2)c2ccccc2)cc1,4.6*,3,5,14*,3,0.9*,9.2*,4.4*,19*,1,
Cc1ccc(S(=O)(=O)Nc2cccc(-c3ccc(N4CCCCCC4)nn3)c2)cc1C,3,2,3,5,1,-1,.,.,.,.,
O=C(Nc1ccccn1)c1ccc2c(c1)OCO2,6.1*,4,3,22*,0,0,6.8*,3.4*,13*,0,
COc1ccccc1CNC(=O)C[C@H]1CC[C@H]2[C@H](COc3ccc(NS(=O)(=O)c4ccc(C)cc4)cc3C(=O)N2C)O1,0,-1,.,-1,.,-1,.,.,.,.,
COc1ccc2cc3cc(C(=O)N4CCCC(C)C4)oc3nc2c1 (stereo not given),7.4*,4,5,14*,1,0,12*,8.9*,16*,1,
COc1ccc(-n2nc3cc(C)c(NC(C)=O)cc3n2)cc1,4.5*,5,3,18*,1,0.9*,8.4*,1,9,1,
C[C@H]1[C@@H](NC(=O)c2ccc(C(F)(F)F)cc2)CC[C@@]23CCCN2C(=O)CCC[C@@H]13,.,-2,.,-1,.,-1,.,.,.,.,
N=NC(=O)c1ccccc1Nc1c(O)[nH]c2ccccc12,6.1*,13*,3,15*,-3,2.3*,11*,7.8*,16*,1,LXRb hcDAF ctr=1;hcDAF12 ag=14*
Cc1cc([N+](=O)[O-])nn1CC(=O)N(C)Cc1ccccc1,-1,-2,2,-2,0,-2,.,.,.,.,
C/C(=N\NC(=O)c1nn(C)c(C)c1Br)c1cccc(NC(=O)c2ccoc2C)c1,5.0*,5.9*,4,16*,3,0,1,1,5,0,
COc1ccc2cc(-c3ccon3)ccc2c1,0,2,5,6,2,-1,.,.,.,.,
O=C(OCC(=O)N1CCc2ccccc21)c1ccccc1[N+](=O)[O-],7.1*,7.5*,1,18*,1,2.6*,17*,9.6*,17*,1,LXRb hcDAF ctr=1;hcDAF12 ag=8.4*
O=C(CCCc1ccccc1)N1CCc2ccccc21,6.2*,7.8*,3,16*,2,2.0*,17*,6.7*,18*,1,LXRb hcDAF ctr=2;hcDAF12 ag=10*
CCOc1ccc(-n2c(SCc3ccc(C#N)cc3)nnc2-c2ccco2)cc1,-1,-2,.,0,.,-1,.,.,.,.,
c1ccc(COc2cccc(CN3CCc4ccccc4C3)c2)cc1,0,-1,1,-1,-1,-1,.,.,.,.,
Cc1cccc(-n2ncc3c(N4CCCC4)ncnc32)c1,7.4*,5,3,18*,-1,1,16*,6.9*,16*,1,
